Laboratory results reported in PubChem BioAssay AID493170 (National Center for Advancing Translational Sciences (NCATS), 2011).
Records with an inconclusive call do not appear. Values without a mark were called inactive. Activity calls are given as the source filed them. Calls come from the whole dose curve; as a rule, active = well fitted inhibition curve with a large enough effect; inconclusive = small, poorly fitted or top-dose-only effect, or effect the other way; inactive = flat fitted curve, though single readings scatter.

Target: Ubiquitin carboxyl-terminal hydrolase 2 (Homo sapiens) (UniProt O75604)
Assay: Ub-rhodamine 110 based assay for inhibitors Ubiquitin-specific Protease USP2a; note: nearly all actives have a fitted effect of over 50% in size
Details: USP2a Ub-rhodamine110 cleavage, fluorescence; series mostly up to 38.3 µM; activity change, negative = inhibition: at the top concentration
In short: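 5 nM USP2a preincubated with compounds for 30 min at RT in 20 mM Tris-HCl pH 8.0, 2 mM CaCl2, 2 mM beta-mercaptoethanol, 0.05% CHAPS. Cleavage of 150 nM Ub-rhodamine 110 read kinetically (Ex 485/Em 531) for 7 min.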
% is set by controls: 0 for no effect and ±100 for the full control effect; potency is the fitted concentration of half-maximal effect.

Sequence of Ubiquitin carboxyl-terminal hydrolase 2 (Homo sapiens) (O75604 whole entry, looked up): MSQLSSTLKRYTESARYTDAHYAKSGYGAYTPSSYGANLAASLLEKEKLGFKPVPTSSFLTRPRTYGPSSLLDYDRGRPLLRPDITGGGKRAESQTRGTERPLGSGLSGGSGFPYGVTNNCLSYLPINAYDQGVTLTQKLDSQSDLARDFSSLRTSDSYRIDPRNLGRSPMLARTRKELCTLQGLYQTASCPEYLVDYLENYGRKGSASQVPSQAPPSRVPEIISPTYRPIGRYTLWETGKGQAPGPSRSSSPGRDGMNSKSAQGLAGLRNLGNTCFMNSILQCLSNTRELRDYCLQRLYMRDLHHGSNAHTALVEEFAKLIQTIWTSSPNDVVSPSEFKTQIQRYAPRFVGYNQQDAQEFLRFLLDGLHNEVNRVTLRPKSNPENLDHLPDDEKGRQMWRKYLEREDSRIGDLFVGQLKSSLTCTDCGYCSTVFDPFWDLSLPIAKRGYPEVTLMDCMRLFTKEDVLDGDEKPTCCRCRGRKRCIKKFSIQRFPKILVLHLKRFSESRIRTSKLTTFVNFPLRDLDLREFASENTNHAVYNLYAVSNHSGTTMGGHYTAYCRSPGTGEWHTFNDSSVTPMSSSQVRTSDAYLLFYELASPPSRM

| Compound | activity change, negative = inhibition | Potency |
| --- | --- | --- |
| CCOc1ccccc1C(=O)NC1CC2CCCC(C1)N2C1CC1 (centres undefined) | 4.05% |  |
| Cc1cnc(N)c2c(=O)oc3ccccc3c12 | -3.73% |  |
| CCOc1ccc(NC(=O)CSc2nnc(Cn3c(=O)sc4ccccc43)n2C)cc1 | -1.33% |  |
| CC1(C)CC(=O)C2=C(C1)NCN(CCCN1CCOCC1)C2 | 1.43% |  |
| CCn1c(SCC(=O)NCCc2ccccc2)nnc1-c1cccs1 | -2.84% |  |
| Cc1ccc(/C=C/S(=O)(=O)N2CCC(C(=O)O)CC2)cc1 | 1.06% |  |
| Cc1cc(C(=O)CSc2nnc(Nc3ccccc3F)s2)c(C)n1CC1CCCO1 (centres undefined) | -19.4% |  |
| COC(=O)c1[nH]c2cc(OC)ccc2c1N | -7.95% |  |
| O=[N+]([O-])c1c(NCCO)cc(N2CCN(Cc3ccc4c(c3)OCO4)CC2)c2nonc12 | 2.52% |  |
| COc1ccccc1C(=O)n1nc(-c2cccnc2)nc1NCc1ccccc1 | -20.8% |  |
| CC(OC(=O)CN(C)S(=O)(=O)c1ccc(Cl)cc1)C(=O)Nc1ccc(N2CCOCC2)cc1 (centres undefined) | 4.42% |  |
| CC1CCc2c(sc3nc(CN4CCOCC4)nc(NS(=O)(=O)c4cccc([N+](=O)[O-])c4)c23)C1 (centres undefined) |  | 10 µM (active) |
| COc1cc(OC)cc(-c2c(C#Cc3ccsc3)c3cc(-c4ccc(OC)c(OC)c4)ccc3n2C)c1 | -6.88% |  |
| CC(C)(C)CC(C)(C)NCC(=O)Nc1c2c(nc3ccccc13)CCC2 | -5.64% |  |
| O=C1c2ccccc2C(=O)N1CCC1=CCCCC1 | -8.94% |  |
| NC(=O)C[C@@H]1N[C@]2(C(=O)Nc3ccccc32)[C@@H]2C(=O)N(c3cc(C(F)(F)F)ccc3Cl)C(=O)[C@H]12 | -1.09% |  |
| Cc1ccc(NC(=O)Cn2nc(C)c3ccccc3c2=O)cc1F | -5.77% |  |
| O=C(CC1Oc2ccccc2NC1=O)NCc1ccc(Cl)cc1 (centres undefined) | -16.5% |  |
| O=C(CSc1nccc(=O)[nH]1)N1N=C2/C(=C/c3ccco3)CCCC2C1c1ccco1 (centres undefined) |  | 10 µM (active) |
| CCOC(=O)N1CCC(NC(=O)c2ccc(OC)c(CN3CC(=O)N4CCCC4C3=O)c2)CC1 (centres undefined) | -0.633% |  |

| Compound | activity change, negative = inhibition | Potency |
| --- | --- | --- |
| Cc1cc(C)n(C(=O)c2cccc(S(=O)(=O)N3CCCC3)c2)n1 | 2.63% |  |
| N=c1sccn1CC(=O)Nc1ccc(S(=O)(=O)N2CCOCC2)cc1 | 12.8% |  |
| COC(=O)CC1Oc2ccc(C)cc2NC1=O (centres undefined) | -1.3% |  |
| Cc1csc(NC(=O)CCn2c(=O)sc3ccccc32)n1 | -7.06% |  |
| O=c1oc2ccccc2n1Cn1c(=O)oc2ccccc21 | -7.91% |  |
| CC(C)CCn1c(CN2CCN(C(=O)c3ccco3)CC2)nc2c1c(=O)n(C)c(=O)n2C | 24.1% |  |
| O=C(O)C(Cc1ccccc1)N1C(=O)/C(=C/C=C/c2ccco2)SC1=S (centres undefined) |  | 11.2 µM (active) |
| Cc1ccc(N2CCN(C(=O)CCc3nc4ccccc4[nH]3)CC2)c(C)c1 | -1.09% |  |
| CCC(CO)Nc1nc(CN2CCCCC2)nc2scc(-c3ccccc3)c12 (centres undefined) | -3.55% |  |
| COc1cc(C2C(C#N)=C(N)Oc3c2ccc2ccccc32)ccc1OCC(=O)Nc1cccc(C)c1 (centres undefined) | -14.7% |  |
| COc1cc2c(C(=O)N3CCN(c4cccc(Cl)c4)CC3)cn(CC(C)C)c(=O)c2cc1OC | 2.04% |  |
| C[C@H](CO)N1C[C@H](C)[C@@H](CN(C)S(=O)(=O)c2cn(C)cn2)Oc2ccc(NC(=O)Cn3cnnn3)cc2C1=O | -2.38% |  |
| O=C(CSCc1cnn(-c2ccccc2)c1-n1cccc1)NCC1CCCO1 (centres undefined) | 0.658% |  |
| O=C(Nc1cccc(Cl)c1)Nc1nnc(CC2=CCCCC2)s1 | -2.08% |  |
| CCOC(=O)N1CCN(C(=O)CN(c2cccc(C)c2)S(=O)(=O)c2ccccc2)CC1 | 2.09% |  |
| Cc1ccc(C(=O)COC(=O)CNC(=O)CN2C(=O)c3ccccc3C2=O)cc1 | -12.6% |  |
| Cc1ccc(C)n1-c1cc(S(=O)(=O)N2CCOCC2)ccc1N1CCCC1 | -24.9% |  |
| COc1ccc(-n2c(O)c(/C=N/n3cnnc3)c3ccccc3c2=O)cc1 | -3.98% |  |
| O=C(CSc1ccc(Br)c2cccc(Cl)c12)Nc1ccc(S(=O)(=O)Nc2nccs2)cc1 |  | 3.55 µM (active) |
